Experimental data published in PubChem BioAssay (NCATS).
Inconclusive results are not listed. A number with no mark means an inactive call. Calls of active or inactive are those of the source. Calls come from the whole dose curve; as a rule, active = well fitted inhibition curve with a large enough effect; inconclusive = small, poorly fitted or top-dose-only effect; inactive = flat fitted curve, though single readings scatter.

molecular target: Ubiquitin carboxyl-terminal hydrolase 1 (Homo sapiens) (UniProt O94782); assay: Inhibitors of USP1/UAF1: Pilot qHTS (AID 504865); conditions: purified USP1/UAF1, Ub-rhodamine cleavage fluorescence; series mostly up to 114 µM; activity change, negative = inhibition: at the top concentration;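 note: rhodamine fluorescence freed from ubiquitin-rhodamine substrate followed over time; top concentration of the series differs between compounds; nearly all actives have a fitted effect of over 35% in size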
Sequence (O94782 whole entry, looked up): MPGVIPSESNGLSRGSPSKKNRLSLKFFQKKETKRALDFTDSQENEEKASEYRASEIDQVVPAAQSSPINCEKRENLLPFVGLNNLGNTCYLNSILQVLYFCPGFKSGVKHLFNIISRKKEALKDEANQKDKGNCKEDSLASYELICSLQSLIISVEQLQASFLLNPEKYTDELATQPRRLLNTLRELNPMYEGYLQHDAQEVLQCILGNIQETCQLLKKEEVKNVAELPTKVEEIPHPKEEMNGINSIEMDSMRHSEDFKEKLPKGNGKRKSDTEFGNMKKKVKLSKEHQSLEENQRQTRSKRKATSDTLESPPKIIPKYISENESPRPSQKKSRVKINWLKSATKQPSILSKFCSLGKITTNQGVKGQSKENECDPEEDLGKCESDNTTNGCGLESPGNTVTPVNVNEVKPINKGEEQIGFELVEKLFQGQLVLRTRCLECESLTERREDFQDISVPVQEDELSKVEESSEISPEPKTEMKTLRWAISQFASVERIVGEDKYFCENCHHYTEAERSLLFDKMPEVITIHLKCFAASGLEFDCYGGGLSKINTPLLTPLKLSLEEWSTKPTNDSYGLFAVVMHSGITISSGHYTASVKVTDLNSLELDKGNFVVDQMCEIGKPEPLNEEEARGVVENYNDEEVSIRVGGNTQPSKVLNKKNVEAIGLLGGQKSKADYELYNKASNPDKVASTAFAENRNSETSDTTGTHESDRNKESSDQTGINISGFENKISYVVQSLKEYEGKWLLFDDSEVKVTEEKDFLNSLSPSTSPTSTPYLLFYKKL
Procedure, shortened: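 Deubiquitinase activity followed as kinetic rhodamine fluorescence release from 150 nM Ub-Rho. 1 nM USP1/UAF1 with compound, after 15 min room-temperature preincubation, in HEPES pH 7.8 buffer containing TCEP, EDTA, BSA and Tween-20.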
% is set by controls: 0 for no effect and ±100 for the full control effect.

| SMILES | Potency | activity change, negative = inhibition |
| --- | --- | --- |
| O=c1[nH]c(=O)n([C@H]2C[C@H](O)[C@@H](CO)O2)cc1F | inactive | – |
| CCCCC(CC)CN1CN(CC(CC)CCCC)CC(C)(N)C1 (stereo unspecified) | – | -7.74% |
| CCN(CC)CCNC(=O)COc1ccc(OC)cc1 | inactive | – |
| C/C=C/C=N/NC(=O)c1ccncc1 | – | -2.59% |
| CCN(CC)CCOC(=O)C(Cc1cccc2ccccc12)CC1CCCO1 (stereo unspecified) | – | 4.17% |
| CCN(CC)CCOc1ccc2c(c1)C(=O)c1cc(OCCN(CC)CC)ccc1-2 | – | -6.98% |
| CN(C)CCN1C(=O)c2ccccc2N(C)c2ccccc21 | – | 3.73% |
| CC(C)Cn1cnc2c1c(=O)n(C)c(=O)n2C | – | 2.18% |
| Clc1cccc(C(c2ccc3nc[nH]c3c2)n2ccnc2)c1 (stereo unspecified) | – | -12.1% |
| COc1ccc(/C=N/NC(=O)c2ccncc2)cc1OC | – | -9.1% |
| C#C[C@]1(O)CC[C@H]2[C@@H]3CCc4cc(OC)ccc4[C@H]3CC[C@@]21C | – | -3.1% |
| CCCc1ncc(C[n+]2ccccc2C)c(N)n1 | – | 5.79% [at 54.9 µM] |
| CC(=O)Nc1ccc(S(=O)(=O)Nc2ccc([N+](=O)[O-])cc2)cc1 | – | -4.4% |
| CCC(Cc1c(I)cc(I)c(N)c1I)C(=O)O (stereo unspecified) | – | -8.52% |
| CN1CCN(C2=Nc3cc(F)ccc3Cc3ccccc32)CC1 | – | -9.72% |
| O=C(NC1CCN(CCc2c[nH]c3ccccc23)CC1)c1ccccc1 | – | -7.29% |
| Nc1nc(N)c(-c2ccccc2)s1 | – | -6.78% |
| CN(C)CCOC(=O)C(c1ccccc1)C1(O)CCCC1 (stereo unspecified) | – | -6.25% |

| SMILES | Potency | activity change, negative = inhibition |
| --- | --- | --- |
| CC(=O)NO | – | -5.42% |
| CCN(CC)CCOC(=O)C1(c2ccccc2)CCCC1 | – | -5.17% |
| CCCCc1cc2ccccc2c(OCCN(C)C)n1 | – | 2.07% [at 54.9 µM] |
| CCOc1ccccc1OCCN[C@H](C)Cc1ccc(OC)c(S(N)(=O)=O)c1 | – | -10.4% |
| NS(=O)(=O)Cc1noc2ccccc12 | – | -2.65% |
| OCc1ccccn1 | – | -4.76% |
| Cc1cc(-c2ccccc2)nnc1NCCN1CCOCC1 | – | -12.6% |
| C=CCN1CCc2nc(N)sc2CC1 | – | -8.58% |
| COc1ccc(CN(CCN(C)C)c2ncccn2)cc1 | – | -1.6% |
| Cc1cccc(C)c1NC(=O)CN1CCCCCC1 | – | -8.59% |
| Cc1cc(NS(=O)(=O)c2ccc(N)cc2)nc(C)n1 | – | -3.94% |
| CC(=O)OCC(=O)[C@H]1CC[C@H]2[C@@H]3CCC4=CC(=O)CC[C@]4(C)[C@H]3CC[C@]12C | – | -3.73% |
| Cc1c(-c2ccccc2)oc2c(C(=O)OCCN3CCCCC3)cccc2c1=O | – | 3.67% [at 54.9 µM] |
| CCN(CC)CCNc1ccc(CO)c2sc3ccccc3c(=O)c12 | – | -4.24% [at 54.9 µM] |
| N#CCC(=O)NN | – | -10.5% |
| O=C(c1ccc(F)cc1)C1CCN(CCn2c(=S)[nH]c3ccccc3c2=O)CC1 | – | -7.38% |
| O=C(O)CCNC(=O)c1ccccc1 | – | -3.43% |
| CN1CCC(OC(c2ccccc2)c2ccccc2)CC1 | inactive | – |
